Experimental data taken from ChEMBL document CHEMBL4513216, “Probing the Open Global Health Chemical Diversity Library for Multistage-Active Starting Points for Next-Generation Antimalarials” (ACS Infect Dis, 2020).
Hit rate of the full screen: of about 69,000 compounds, about 8,600 (12%) showed an effect of 50% or more. Shown is part of a subset that was picked to be rich in strong results.

Test system: Plasmodium berghei
Test: Screen against P. berghei liver stage (PbLuc), transformed with Luciferase, at 10uM
Assay type: functional, HepG2
Conditions: tested at 10 uM

In order of rising INHIBITION:
1. O=c1c2cccc(C(F)(F)F)c2ncn1CCN1CCNCC1  -100%
2. O=c1c2cccc(F)c2ncn1CCN1CCNCC1  -74%
3. O=C(c1cccnc1)N1C[C@H]2CN(Cc3cccc(F)c3)C(=O)[C@H]2C1  -55.2%
4. CCCc1noc(-c2cn(CC(=O)N(CC)CC)nn2)n1  -51.7%
5. O=C(O)C1(O)CCN(c2ccnc3c(C(F)(F)F)cccc23)CC1  -48.4%
6. CCc1c(C)sc2c1c(N)nc(=O)n2CCN1CCOCC1  -39.7%
7. COCCOc1cccc(C(=O)N2CCCCC2c2nccs2)c1 (stereo not drawn)  -31.5%
8. COC[C@]1(O)CCN(Cc2cnc(N(C)C)nc2)CC1(C)C  -28.9%
9. CN(Cc1ccco1)C(=O)c1cccc(N2CCCC2=O)c1  -27.9%
10. CCC(CO)NC(=O)c1ccc2ccc(N(C)CC3CC3)n2c1 (stereo not drawn)  -24.3%
11. Cn1cc(CN2CCc3c(CNC(=O)C4CC4)cncc3C2)cn1  -17.2%
12. CNC(=O)CN(C(=O)c1cc(C(C)C)no1)c1cccc(F)c1  -10.5%
13. CC(C)NC(=O)C(NC(=O)N1CCN(c2ccc(Cl)cc2)CC1)C(C)C (stereo not drawn)  -9.39%
14. COc1ccccc1CN1C[C@@H]2COC[C@]2(COc2cccnc2)C1  -8.94%
15. O=C(CCN1CCc2ccccc21)N1C[C@@H](O)[C@H](N2CCOCC2)C1  -8.12%
16. CNc1nccc(C2CCCCN2Cc2cnn3cccnc23)n1 (stereo not drawn)  -7.66%
17. O=C1CC2(CCN(Cc3ncc[nH]3)CC2)CN1Cc1cc(F)cc(F)c1  -6.05%
18. O=C1CC2(CCN(CC3CC3)C2)CN1c1cccc(F)c1 (stereo not drawn)  -6.02%
19. O=C1CCC(=O)N1CCn1nnc(-c2cccc(Cl)c2)n1  -5.57%
20. COc1ncccc1CN1C[C@@H]2COC[C@]2(COc2cccnc2)C1  -2.17%
21. CCN(CC1CCOC1)C(=O)Nc1ccc(OCC(F)(F)F)nc1 (stereo not drawn)  -1.885%
22. CCN1CC2(CCN(CCOc3ccc(F)cc3)CC2)CC1=O  0.868%
23. CNc1snc(C)c1C(=O)N1CCC(Nc2ccc(C)nn2)CC1  1.15%
24. CC(C)N(CC(N)=O)C(=O)c1cc(F)ccc1N1CCN(C)CC1  1.74%
25. Cc1nn(C)cc1CC(C#N)C(=O)Nc1cccc(O)c1 (stereo not drawn)  3.58%
26. COc1cccc(CC(=O)N2CCCC2c2nc(C)c(F)c(O)n2)c1 (stereo not drawn)  3.91%
27. CN(C)C[C@]12COC[C@H]1CN(Cc1ccc3ccccc3n1)C2  4.02%
28. CCc1nnc2n1CCN(C(=O)c1cc(C)n(-c3ccccc3)c1C)C2  5.9%
29. O=C(CO)N1CCC2(CC1)CC(=O)N(Cc1cc(F)cc(F)c1)C2  8.99%
30. Cc1nc([C@@H]2C[C@@H]3CCN(C(=O)Cc4cccs4)C[C@H]3O2)no1  11.6%
31. O=S(=O)(Cc1cccc(F)c1)Nc1cc(Cl)ccn1  11.9%
32. Cn1ccc(C(=O)NC2CCC23CCN(C(=O)c2ccncc2)CC3)c1 (stereo not drawn)  13.5%
33. Cc1cc(NCc2noc(C(C)C)n2)nc(-c2ccccc2)n1  14.4%
34. CC(NCc1ccncc1)c1ccc(N2CCN(C)CC2)c(F)c1 (stereo not drawn)  15.8%
35. CCCS(=O)(=O)N1CCC2(CC1)CC(=O)N(Cc1cc(F)cc(F)c1)C2  17.1%
36. COCc1cc(O)nc(C2CCCN(Cc3cccc(Cl)c3Cl)C2)n1 (stereo not drawn)  17.4%
37. Cc1cc(CN2C[C@@H]3COC[C@]3(CN(C)C)C2)no1  18.8%
38. C=C(C)CN(CC)C(=O)c1cc(F)ccc1N1CCN(C)CC1  19.8%
39. COc1ccc(CN2CCC(c3cc(O)nc(C)n3)C2)c(F)c1 (stereo not drawn)  21.9%
40. Cc1cnc(CN2CCN(c3ccc4nncn4n3)C(C)C2)cn1 (stereo not drawn)  23.7%
41. COc1ccc(CN2C[C@@H]3COC[C@]3(COc3cccnc3)C2)cc1  24%
42. O=C1C(Nc2nccn3cnnc23)CCCN1c1ccccc1Cl (stereo not drawn)  24.3%
43. Cc1cc(F)ccc1N1CCCC(Nc2nccn3cnnc23)C1=O (stereo not drawn)  25.4%
44. O=C(CCN1CCc2ccccc21)N1CC(C(=O)N2CCOCC2)C1  25.6%
45. COc1ccc(F)c(CN2CCCC(c3cc(O)nc(C)n3)C2)c1 (stereo not drawn)  25.8%
46. Cc1cc(CN2CCN(c3ccc4nncn4n3)CC2)no1  26.5%
47. Cc1cc(CN2CCN(c3ccc4nncn4n3)C(C)C2)on1 (stereo not drawn)  26.5%
48. CCc1ccc(CN2C[C@H](OCC(=O)N(C)C)[C@H]3COC[C@H]32)o1  26.5%
49. COc1cccc(CN2C[C@@H]3COC[C@]3(COCc3ccncc3)C2)c1  28.4%
50. Cc1ccc(C(O)CN(C)Cc2cnn(C)c2)cc1C (stereo not drawn)  28.7%
51. CCc1c(O)nc(SCC(=O)N(CC)CC)n(C(C)CC)c1=O (stereo not drawn)  29%
52. COc1cccc(CN2C[C@@H]3COC[C@]3(CN3CCOCC3)C2)c1  29.9%
53. O=C(O)C1(n2ccnc2)CCN(Cc2cc3ccccc3o2)CC1  30.9%
54. Cc1nc[nH]c1-c1c(-c2ccccc2)ncn1C1CCNC1 (stereo not drawn)  31.3%
55. OCc1ccc(N2CCN(c3ncccn3)CC2)c(F)c1  31.3%
56. CCc1n[nH]c(C2CN(C(=O)c3ccnc(C4CC4)n3)CCO2)n1 (stereo not drawn)  31.3%
57. Cc1nc(C(=O)N2CCCC2c2noc(C3CC3)n2)c[nH]1 (stereo not drawn)  31.8%
58. CC1CN(Cc2ccccn2)CCN1c1ccc2nncn2n1 (stereo not drawn)  31.9%
59. CC(C)(C)CCN1CCC(c2nnc(Cn3cccn3)n2C2CC2)CC1  32.2%
60. CC(C)N1CCC2(CC1)CC(=O)N(Cc1cc(F)cc(F)c1)C2  35.1%
61. O=C(CC1CCC2(CC1)CCN(Cc1nccs1)CC2)N1CC=CC1  35.2%
62. Cc1cc(=O)n2nc(Oc3cccc(I)c3)sc2n1  35.7%
63. CCc1c(O)n(C(C)CC)c(SCC(=O)c2ccccc2)nc1=O (stereo not drawn)  36.7%
64. O=C1CC2(CCN(CCCO)CC2)CN1Cc1ccc(F)c(F)c1  36.8%
65. Cc1cccc(C(=O)N2CC(C(=O)NCC3CC3)C3(CCOCC3)C2)n1 (stereo not drawn)  37.1%
66. CC(C)NC(=O)[C@H](C)NC(=O)N1CCN(c2ccc(Cl)cc2)CC1  38.1%
67. CC(C)=CCN1CCC2(CC1)CC(=O)N(Cc1cc(F)cc(F)c1)C2  38.6%
68. CCS(=O)(=O)NC[C@]12COC[C@H]1CN(Cc1cccc(OC)c1)C2  39.2%
69. COCc1cc(O)nc(C2CCCN(Cc3ccc(F)cc3)C2)n1 (stereo not drawn)  39.7%
70. COC(=O)c1cc(OCC2CCC2)cc(C(=O)NCC(C)(C)O)c1  40.2%
71. CN1CCN(Cc2cccnc2)C(=O)C12CCN(C1CCOC1)CC2 (stereo not drawn)  40.3%
72. CC(C)CNC(=O)CN(C)S(C)(=O)=O  40.7%
73. c1cc(COC[C@]23COC[C@H]2CN(Cc2ccncc2)C3)ccn1  43.9%
74. O=C1CC2(CCN(Cc3ccoc3)C2)CN1c1cncnc1 (stereo not drawn)  43.9%
75. COc1ccc(CC(=O)N2CCCC2c2nc(C)c(C)c(O)n2)cc1 (stereo not drawn)  46%
76. O=C1CC2(CCN(CC3CCOC3)CC2)CN1Cc1cc(F)cc(F)c1 (stereo not drawn)  46.8%
77. CCc1cc(O)nc(C2CCCN(Cc3ccncc3)C2)n1 (stereo not drawn)  47.1%
78. COc1cccc(CN2CCC(c3cc(O)nc(C)n3)C2)c1 (stereo not drawn)  47.8%
79. c1ccc(CN2C[C@@H]3COC[C@]3(COCc3ccncc3)C2)nc1  48.6%
80. COc1ccc(F)c(CN2CCC(c3cc(O)nc(C)n3)C2)c1 (stereo not drawn)  50.6%
81. COc1cccc(CC(=O)N2CCCC2c2nc(C)c(C)c(O)n2)c1 (stereo not drawn)  50.8%
82. Cc1ccc(F)c(N2CCCC(Nc3nccn4cnnc34)C2=O)c1 (stereo not drawn)  52.7%
83. COc1cccc(CN2C[C@@H]3COC[C@]3(COCc3ccccn3)C2)c1  53.2%
84. O=c1c2cccc(C(F)(F)F)c2ncn1C1CCNC1 (stereo not drawn)  53.6%
85. CCc1c(O)nc(SCC(=O)Nc2ccccc2)n(C(C)CC)c1=O (stereo not drawn)  56.1%
86. O=c1c2cccc(Cl)c2ncn1C1CCNC1 (stereo not drawn)  56.3%
87. CCOC[C@]12COC[C@H]1CN(Cc1cccc(OC)c1)C2  56.7%
88. O=C(CCN1CCc2ccccc21)N1C[C@@H](O)[C@H](N2CCCC2)C1  56.8%
89. CC1CN(Cc2nccn2C)CCN1c1ccc2nncn2n1 (stereo not drawn)  57.4%
90. COCc1cc(O)nc(C2CCCN(Cc3cccc(OC)c3)C2)n1 (stereo not drawn)  57.5%
91. CN1CCN(c2ccc(F)cc2C(N)=O)CC1  58.7%
92. Cc1cc(CN2CCN(c3ccc4nncn4n3)C(C)C2)no1 (stereo not drawn)  59%
93. O=C1CC2(CCN(CCO)CC2)CN1Cc1cc(F)cc(F)c1  60.1%
94. COc1ccccc1CN1C[C@@H]2COC[C@]2(COCc2ccncc2)C1  60.2%
95. COCc1cc(O)nc(C2CCCN(Cc3ccc(OC)cc3)C2)n1 (stereo not drawn)  61.9%
96. CCCOCCN1CCC2(CC1)CC(=O)N(Cc1cc(F)cc(F)c1)C2  64.1%
97. CC(C)NC(=O)[C@@H](NC(=O)N1CCN(c2ccc(Cl)cc2)CC1)C(C)C  65.5%
98. COc1cccc(CN2C[C@@H]3COC[C@]3(COc3cccnc3)C2)c1  67.2%
99. CN1CCN(c2ccc(CO)cc2F)CC1  68.4%
100. O=C1CC2(CCN(CC3CC3)CC2)CN1Cc1cc(F)cc(F)c1  69.3%
101. O=C1CC2(CCN(Cc3ccoc3)CC2)CN1Cc1cc(F)cc(F)c1  73.4%
102. O=C1CC2(CCN(CCCF)CC2)CN1Cc1cc(F)cc(F)c1  75.7%
103. CN(C)C[C@]12COC[C@H]1CN(Cc1ccccn1)C2  87.7%
